According to PubChem BioAssay:

These compounds were tested against Homeobox protein Hox-A13 (Mus musculus) (UniProt Q62424) (assay: inhibitors of HoxA13-DNA binding, primary screen, biochemical, fluorescence polarization, labeled oligonucleotide (AID 1185)). Details: 15 min, higher = more signal, called active from +8 up or from −8 down.
Sequence of Homeobox protein Hox-A13 (Mus musculus) (Q62424 whole entry, looked up): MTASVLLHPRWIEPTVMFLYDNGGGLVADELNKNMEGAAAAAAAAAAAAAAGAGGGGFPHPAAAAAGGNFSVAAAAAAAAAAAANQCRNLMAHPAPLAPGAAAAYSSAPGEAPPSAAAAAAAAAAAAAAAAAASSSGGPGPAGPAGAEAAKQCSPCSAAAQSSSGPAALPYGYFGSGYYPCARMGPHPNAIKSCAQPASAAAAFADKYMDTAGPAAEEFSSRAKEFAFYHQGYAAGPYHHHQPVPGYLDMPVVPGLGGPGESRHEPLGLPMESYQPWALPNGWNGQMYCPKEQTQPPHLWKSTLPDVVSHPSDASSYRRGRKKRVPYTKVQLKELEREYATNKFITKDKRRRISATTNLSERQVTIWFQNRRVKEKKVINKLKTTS

z-score, inactive:
C=CCN1C(=O)[C@]2(O[C@H](CCn3cc([C@H](O)c4ccccc4)nn3)[C@@H]([Si](C)(C)c3ccc(OC)cc3)[C@@H]2C)c2cc(N3C(=O)c4cccc5cccc3c45)ccc21 -3.64
C=CCC(OC(C)=O)[C@@H]1[C@@H](N(Cc2ccc(-c3ccccc3)cc2)C(=O)c2ccc(C)cc2)c2cc(OCCCO)ccc2N1C(=O)c1ccc2ccccc2c1 (some centres undefined) -0.819
C#CCN(C/C=C/c1ccccc1)[C@H](CO[Si](C)(C)C(C)(C)C)c1ccccc1 -0.229
CC(C)C[C@@H]1NC(=O)[C@H]2C[C@@H](C(=O)NCCCCCCNC(=O)CS)[C@@H](c3ccc(O)cc3)N2C1=O -3.29
COCCOC(=O)N1C(=O)[C@@]2(c3cc(C#CC4(O)CCCCCC4)ccc31)[C@H](C(=O)N1CCc3cc(OC)c(OC)cc3C1)[C@H]1C(=O)O[C@H](c3ccccc3)[C@H](c3ccccc3)N1[C@@H]2c1ccc(O)cc1 -0.363
CCOC(=O)C1=C(C(=O)OCC)N(S(=O)(=O)CC[Si](C)(C)C)[C@H](c2ccccc2)CC1 -2.79
COc1ccccc1CN1C(=O)c2ccccc2[C@](Cc2ccccc2I)(C(=O)NCCCN(C)C)[C@@H]1c1ccc(CO)cc1 1.61
[N-]=[N+]=NCc1ccccc1C[C@]1(C(=O)N2CCCCC2)N=C(c2ccc(OCCCO)cc2)O[C@H]1c1ccccc1 -4.35
C=CCC(OC(C)=O)[C@@H]1[C@@H](N(Cc2ccc(-c3ccccc3)cc2)C(=O)c2ccc(-c3ccccc3)cc2)c2cc(OCCCO)ccc2N1C(=O)c1ccc2ccccc2n1 (some centres undefined) -0.983
